Test results published in PubChem BioAssay (EPA / NIEHS).
Results filed as inconclusive are left out. Active and inactive are the calls of the source. The calls were made as follows, unless noted: active = hit-call score of the fitted dose curve at least 0.9, where 1 is the maximum; inactive = score below 0.9.

What was measured:
[1] = read-out: Monokine induced gamma interferon (MIG), CXCL9 (gene 4283); experiment: BSK_3C_MIG: BioMAP Diversity Plus: 3C Assay for Monokine induced gamma interferon (MIG) Biomarker Activity (AID 2283021); details: primary human endothelial cells (HUVEC); actives raise or lower the signal;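 as to AC50: MIG protein level measured by immunoassay in the treated endothelial cultures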
Outline: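 ELISA measurement of MIG in human umbilical vein endothelial cells 24 h after treatment. Cytotoxicity tracked by SRB staining in parallel cultures; gain or loss of signal fitted relative to DMSO.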

[2] = target: human Vitamin D Receptor (VDR), VDR (gene 7421) (UniProt P11473); experiment: ATG_VDR_TRANS: Attagene TRANS-FACTORIAL HepG2 Assay for human Vitamin D Receptor (VDR) (AID 2283022; active = hit-call score of the fitted dose curve at least 0.9, where 1 is the maximum)
Outline: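 Steps: transfect HepG2 with GAL4-UAS-driven reporter constructs; dose compounds 24 h; isolate RNA, reverse-transcribe, PCR-amplify with 6-FAM-labelled primer extension and HpaI digestion; quantify fragments by capillary electrophoresis relative to DMSO.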

[3] = BSK_3C_SRB: Viability Assessment in the BioMAP Diversity Plus: 3C Assay (AID 2283023); details: primary human endothelial cells (HUVEC);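 also: fitted both ways against DMSO so a hit may be signal rise or drop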
Outline: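 Absorbance at 560 nm of sulforhodamine B-stained (0.1%) total protein served as a cytotoxicity readout in human umbilical vein endothelial cells, 24 h after chemical treatment. Signal was fitted bidirectionally relative to DMSO.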

[4] = read-out: Matrix Metallopeptidase 1 (MMP1), MMP1 (gene 4312); experiment: BSK_BE3C_MMP1: BioMAP Diversity Plus: BE3C Assay for Matrix Metallopeptidase 1 (MMP1) Biomarker Activity (AID 2283024); details: primary human bronchial epithelial cells; actives raise or lower the signal
Outline: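 ELISA measurement of MMP-1 after 24 h compound exposure of primary human bronchial epithelial cells. Changes in either direction fitted relative to DMSO; parallel SRB staining checked overt cytotoxicity.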

[5] = BSK_3C_Vis: BioMAP Diversity Plus: 3C Assay for Morphology Visualization (AID 2283025); details: primary human endothelial cells (HUVEC);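 also: fitted both ways so gain or loss versus DMSO counts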;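 as to AC50: light microscopy image of cell morphology used as background control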
Outline: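 Light-microscopy visualization of HUVEC cultures at 24 h post-treatment, with DMSO as baseline for bidirectional fitting.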

[6] = read-out: Pselectin, SELP (gene 6403); experiment: BSK_4H_Pselectin: BioMAP Diversity Plus: 4H Assay for Pselectin Biomarker Activity (AID 2283026); details: primary human endothelial cells (HUVEC); actives raise or lower the signal
Outline: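 ELISA of surface P-selectin on HUVEC, 24 h after dosing, with parallel SRB staining (0.1% after 10% TCA fixation, 560 nm) for overt cytotoxicity. Activity fitted in both directions relative to DMSO.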

[7] = BSK_4H_SRB: Viability Assessment in the BioMAP Diversity Plus: 4H Assay (AID 2283027); details: primary human endothelial cells (HUVEC);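 also: cells exposed to compound for 24 h before staining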;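 as to AC50: curves fitted both ways versus DMSO so AC50 may be loss or gain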
Outline: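 Cytotoxicity read-out in primary human endothelial cells: after 24 h compound exposure, cells were TCA-fixed (10%), stained with 0.1% SRB and absorbance taken at 560 nm. Values fitted in both directions relative to DMSO.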

[8] = read-out: Urokinase-type plasminogen activator receptor (uPAR), PLAUR (gene 5329); experiment: BSK_4H_uPAR: BioMAP Diversity Plus: 4H Assay for Urokinase-type plasminogen activator receptor (uPAR) Biomarker Activity (AID 2283030); details: primary human endothelial cells (HUVEC); actives raise or lower the signal
Outline: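 Cell-surface uPAR ELISA signal, measured 24 h after dosing human umbilical vein endothelial cells, was analyzed with bidirectional fitting relative to DMSO. Parallel SRB staining of total protein tracked overt cytotoxicity.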

[9] = read-out: Vascular endothelial growth factor receptor 2 (Homo sapiens) (UniProt P35968); experiment: BSK_4H_VEGFRII: BioMAP Diversity Plus: 4H Assay for Vascular endothelial growth factor receptor 2 (VEGFR2) Biomarker Activity (AID 2283031); details: primary human endothelial cells (HUVEC); actives raise or lower the signal;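 as to AC50: cell-surface VEGFR2 protein level quantified by ELISA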
Outline: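 ELISA read-out of VEGFRII in primary human umbilical vein endothelium, taken 24 h after chemical treatment. Responses are expressed relative to DMSO, with bidirectional fitting.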

[10] = read-out: Human Leukocyte Antigen - DR isotype (HLADR), HLA-DRA (gene 3122); experiment: BSK_BE3C_HLADR: BioMAP Diversity Plus: BE3C Assay for Human Leukocyte Antigen - DR isotype (HLADR) Biomarker Activity (AID 2283032); details: primary human bronchial epithelial cells; actives raise or lower the signal
Outline: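 Cell-surface HLA-DR ELISA readout at 24 h after dosing in the BE3C primary human lung bronchial epithelial system; gain or loss of signal against DMSO, with parallel sulforhodamine B staining of total protein for overt cytotoxicity.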

[11] = read-out: Vascular cell adhesion molecule 1 (VCAM1), VCAM1 (gene 7412); experiment: BSK_4H_VCAM1: BioMAP Diversity Plus: 4H Assay for Vascular cell adhesion molecule 1 (VCAM1) Biomarker Activity (AID 2283033); details: primary human endothelial cells (HUVEC); actives raise or lower the signal
Outline: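 VCAM-1 ELISA read 24 h after chemical dosing of HUVEC in the BioMAP 4H system, with gain or loss of signal fitted relative to DMSO. Parallel SRB staining (560 nm) checked overt cytotoxicity.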

[12] = read-out: Interferon-gamma inducible Protein 10 (IP10), CXCL10 (gene 3627); experiment: BSK_BE3C_IP10: BioMAP Diversity Plus: BE3C Assay for Interferon-gamma inducible Protein 10 (IP10) Biomarker Activity (AID 2283034); details: primary human bronchial epithelial cells; actives raise or lower the signal
Outline: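 IP-10 quantified by ELISA in human primary bronchial epithelial cell cultures at 24 hours post-dosing. Gain or loss of signal fitted relative to DMSO; parallel SRB staining assessed overt cytotoxicity.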

[13] = read-out: Monokine induced gamma interferon (MIG), CXCL9 (gene 4283); experiment: BSK_BE3C_MIG: BioMAP Diversity Plus: BE3C Assay for Monokine induced gamma interferon (MIG) Biomarker Activity (AID 2283035); details: primary human bronchial epithelial cells; actives raise or lower the signal
Outline: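 ELISA quantified MIG after 24 h exposure of primary bronchial epithelial cultures, analysed in both directions relative to DMSO. Cytotoxicity tracked in parallel cultures by sulforhodamine B staining.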

[14] = read-out: Transforming growth factor beta 1 (TGFb1), TGFB1 (gene 7040); experiment: BSK_BE3C_TGFb1: BioMAP Diversity Plus: BE3C Assay for Transforming growth factor beta 1 (TGFb1) Biomarker Activity (AID 2283036); details: primary human bronchial epithelial cells; actives raise or lower the signal
Outline: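 ELISA readout of TGF-b1 from human lung bronchial epithelial primary cells, taken 24 h post-treatment. Gain or loss of signal fitted relative to DMSO baseline, with parallel SRB staining for overt cytotoxicity.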

[15] = read-out: Plasminogen activator inhibitor-1 (PAI1), SERPINE1 (gene 5054); experiment: BSK_BE3C_PAI1: BioMAP Diversity Plus: BE3C Assay for Plasminogen activator inhibitor-1 (PAI1) Biomarker Activity (AID 2283037); details: primary human bronchial epithelial cells; actives raise or lower the signal
Outline: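 PAI-1 was measured by ELISA in human primary bronchial epithelial cultures 24 h after chemical dosing, with cytotoxicity checked by SRB total-protein staining in parallel cultures. Activity was fitted in both directions relative to DMSO.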

[16] = read-out: urokinase plasminogen activator (uPA), PLAU (gene 5328); experiment: BSK_BE3C_uPA: BioMAP Diversity Plus: BE3C Assay for urokinase plasminogen activator (uPA) Biomarker Activity (AID 2283038); details: primary human bronchial epithelial cells; actives raise or lower the signal
Outline: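 Bronchial epithelial cells (human, primary); chemical 24 h; uPA by ELISA; bidirectional fit vs DMSO. SRB (0.1%, after 10% TCA fixation, 560 nm) in parallel cultures for cytotoxicity.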

[17] = read-out: Urokinase-type plasminogen activator receptor (uPAR), PLAUR (gene 5329); experiment: BSK_BE3C_uPAR: BioMAP Diversity Plus: BE3C Assay for Urokinase-type plasminogen activator receptor (uPAR) Biomarker Activity (AID 2283039); details: primary human bronchial epithelial cells; actives raise or lower the signal
Outline: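 uPAR levels were measured by ELISA after 24 h compound treatment of primary human bronchial epithelial cells, fitted in both directions relative to DMSO. Parallel SRB staining served as the cytotoxicity read-out.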

[18] = read-out: Interleukin-6 (IL6), IL6 (gene 3569); experiment: BSK_CASM3C_IL6: BioMAP Diversity Plus: CASM3C Assay for Interleukin-6 (IL6) Biomarker Activity for (AID 2283040); details: primary human coronary artery smooth muscle cells; actives raise or lower the signal
[19] = read-out: Thrombomodulin, THBD (gene 7056); experiment: BSK_3C_Thrombomodulin: BioMAP Diversity Plus: 3C Assay for Thrombomodulin Biomarker Activity (AID 2283029); details: primary human endothelial cells (HUVEC); actives raise or lower the signal
Outline: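 ELISA measurement of thrombomodulin on HUVEC surface 24 h after chemical dosing; activity fitted in both directions relative to DMSO vehicle.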

[20] = BSK_BE3C_SRB: Viability Assessment in the BioMAP Diversity Plus: BE3C Assay (AID 2283028); details: primary human bronchial epithelial cells
Outline: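 Cells (human bronchial epithelial, primary) are treated with chemicals, and after 24 h the parallel cultures are fixed in 10% TCA. These are then stained with 0.1% SRB and read at 560 nm. Gain or loss of signal is fitted relative to DMSO.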

Measured: AC50

Sequence of human Vitamin D Receptor (VDR), VDR (gene 7421) (P11473 whole entry, looked up, the tested form may be a part): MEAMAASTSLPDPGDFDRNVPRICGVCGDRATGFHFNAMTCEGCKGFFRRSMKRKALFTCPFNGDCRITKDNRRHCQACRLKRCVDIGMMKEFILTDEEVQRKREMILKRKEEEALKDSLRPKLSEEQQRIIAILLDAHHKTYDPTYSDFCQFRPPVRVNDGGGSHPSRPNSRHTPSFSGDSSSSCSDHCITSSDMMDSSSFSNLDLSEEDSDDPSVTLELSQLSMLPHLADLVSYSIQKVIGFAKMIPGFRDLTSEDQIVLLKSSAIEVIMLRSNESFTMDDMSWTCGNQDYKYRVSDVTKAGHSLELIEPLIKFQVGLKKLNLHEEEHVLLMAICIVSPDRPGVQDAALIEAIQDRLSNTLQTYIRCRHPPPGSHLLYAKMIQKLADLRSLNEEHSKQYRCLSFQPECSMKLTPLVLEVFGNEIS

CCN(CC)C(=O)N(CC)CC
not listed: [19] | [20]
inactive: all other assays above

CN(C)C(=S)SC(=S)N(C)C
active: [3] 19.9 µM | [5] 39.2 µM | [7] 19.9 µM | [10] 13.7 µM | [11] 26.9 µM | [12] 34.7 µM | [13] 34.9 µM | [16] 19.9 µM | [17] 31.7 µM
not listed: [20]
inactive: all other assays above

C1=CC2C3C=CC(C3)C2C1 (centres undefined)
not listed: [19] | [20]
inactive: all other assays above

Cc1cc(CCC(=O)OCCOCCOCCOC(=O)CCc2cc(C)c(O)c(C(C)(C)C)c2)cc(C(C)(C)C)c1O
active: [3] 28.1 µM | [12] 10.1 µM | [14] 17.8 µM
not listed: [2] | [19] | [20]
inactive: all other assays above

IC(I)I
not listed: [2] | [19]
inactive: all other assays above

CCCCCC(C=O)=Cc1ccccc1
active: [3] 33.1 µM | [4] 0.096 µM | [5] 37.8 µM | [6] 32.7 µM | [7] 34.1 µM | [8] 36.5 µM | [9] 31.3 µM | [10] 33.1 µM | [11] 30.5 µM | [12] 30.6 µM | [18] 32 µM
inactive: [1] | [13] | [14] | [15] | [16] | [17]

C[C@@H]1CCN(C(=O)[C@H](CCCN=C(N)N)NS(=O)(=O)c2cccc3c2NC[C@H](C)C3)[C@@H](C(=O)O)C1
active: [4] 0.0398 µM
not listed: [2] | [19]
inactive: all other assays above

CC(=O)Nc1ccc(C(=O)CCl)cc1
active: [1] 10.9 µM | [3] 9.52 µM | [4] 13.2 µM | [5] 4.8 µM | [6] 4.79 µM | [7] 6.69 µM | [8] 9.47 µM | [9] 9.38 µM | [10] 15.1 µM | [11] 6.74 µM | [12] 25.6 µM | [13] 33.3 µM | [17] 31.7 µM | [18] 10.6 µM
inactive: [2] | [14] | [15] | [16]

Clc1cc(Cl)c(-c2c(Cl)c(Cl)cc(Cl)c2Cl)cc1Cl
active: [3] 15.8 µM | [5] 19.9 µM | [6] 10 µM | [7] 18.8 µM | [8] 17.4 µM | [9] 10 µM | [10] 12.9 µM | [11] 8.56 µM | [12] 17.5 µM | [15] 10 µM | [17] 1.98 µM
inactive: [1] | [4] | [13] | [14] | [16] | [18]

C=CC(C)(O)CCC=C(C)C (centres undefined)
not listed: [5] | [14] | [19]
inactive: all other assays above

COc1cc(Cl)c(OC)cc1N
not listed: [20]
inactive: all other assays above

Oc1c(Cl)cc(Cl)c(Cl)c1Cc1c(O)c(Cl)cc(Cl)c1Cl
inactive: [2] | [14] | [16]
active: [1] 31.1 µM | [3] 5.1 µM | [4] 2.26 µM | [5] 13.7 µM | [6] 1.05 µM | [7] 6.35 µM | [8] 2.26 µM | [9] 0.675 µM | [10] 0.634 µM | [11] 12.8 µM | [12] 8.17 µM | [13] 8.39 µM | [15] 3.97 µM | [17] 20 µM | [18] 7.83 µM
